# Assay results taken from the supplement of paper PMC10849652.
# Targets with a hit are over-represented here; the source holds about 7,900 in all. About 0.6% of all pairs of compound and target were hits. Unmarked numbers belong to inactive results.
# Legend:
# Experiment in all cases: log2 fold change, soluble protein after heating vs DMSO (PISA); higher = thermal stabilisation; K562 cells, 10 uM, 30 min; active = over 0.2 and 3.5 SD of the protein, either way, in both replicates (recomputed)
# erlotinib = compound: C#Cc1cccc(Nc2ncnc3cc(OCCOC)c(OCCOC)cc23)c1 [erlotinib]
# Summary of the method: (§1)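 K562 cells at 2×10^6 cells/mL were given 10 μM compound for 30 min. Aliquots then went through 3 min of heating across 48°C-58°C, were pooled, and were extracted in PBS with 0.5% NP-40 at 4°C, and the supernatant after 21,000xg for 90 min was quantified by TMTpro 16plex LC-MS/MS with channel sums equalised. Thermal stability relative to control samples, from duplicates, is given as log2 fold change.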
# [1] = compound: C/C(=N\NC(=O)C1=CC(=CC=C1)S(=O)(=O)N2CCOCC2)/C3=C(C=CC(=C3)Cl)O
# Summary of the method: as §1
# [2] = compound: C1=CC(=C(C=C1Cl)C2=NC3=NC=CN=C3C(=N2)NC4=CC=NC=C4)F
# Summary of the method: as §1
# [3] = compound: C1=CC(=CC=C1C2=NC3=C(N2)C=C(C=C3)C(=O)N)OC4=CC=C(C=C4)Cl
# Summary of the method: as §1
# [4] = compound: C1=CC2=C(C=CC(=C2)/C=C\3/C(=O)NC(=NCC4=CC=CS4)S3)N=C1
# Summary of the method: as §1
# [5] = compound: C1=CC2=NC=CN=C2C=C1/C=C/3\C(=O)NC(=O)S3
# Summary of the method: as §1
# [6] = compound: C1=CC=C(C=C1)C2=NC(=C(N2)C3=CC=NC=C3)C4=CC(=C(C=C4)Cl)O
# Summary of the method: as §1
# [7] = compound: C1=CC=C2C(=C1)C3=NNC4=CC=CC(=C43)C2=O
# Summary of the method: as §1
# [8] = compound: C1CCN(C1)C(=O)NC2=CC=CC(=C2)NC3=NC=C(C(=N3)NCCC4=CN=CN4)Br
# Summary of the method: as §1
# [9] = compound: C1CN(CCC1(CC2=CC=C(C=C2)Cl)N)C3=NC=NC4=C3C=CN4
# Summary of the method: as §1
# UniProt Q9UHX1, sequence (Q9UHX1 whole entry, looked up): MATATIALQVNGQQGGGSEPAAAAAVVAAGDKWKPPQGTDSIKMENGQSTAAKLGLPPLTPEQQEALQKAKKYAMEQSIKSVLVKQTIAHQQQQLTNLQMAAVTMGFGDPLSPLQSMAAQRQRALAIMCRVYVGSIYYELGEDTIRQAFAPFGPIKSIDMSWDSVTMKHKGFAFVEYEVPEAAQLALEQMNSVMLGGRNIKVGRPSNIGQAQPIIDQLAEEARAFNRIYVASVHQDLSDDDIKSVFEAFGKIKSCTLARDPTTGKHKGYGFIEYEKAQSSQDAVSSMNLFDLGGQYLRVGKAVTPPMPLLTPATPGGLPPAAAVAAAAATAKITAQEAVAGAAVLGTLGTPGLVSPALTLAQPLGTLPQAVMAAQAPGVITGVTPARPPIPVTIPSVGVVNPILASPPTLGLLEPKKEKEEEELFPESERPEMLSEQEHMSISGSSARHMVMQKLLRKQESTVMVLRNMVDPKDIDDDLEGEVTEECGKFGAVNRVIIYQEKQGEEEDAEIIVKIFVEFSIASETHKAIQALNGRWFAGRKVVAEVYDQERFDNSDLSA
# UniProt Q29RF7, sequence (Q29RF7 whole entry, looked up): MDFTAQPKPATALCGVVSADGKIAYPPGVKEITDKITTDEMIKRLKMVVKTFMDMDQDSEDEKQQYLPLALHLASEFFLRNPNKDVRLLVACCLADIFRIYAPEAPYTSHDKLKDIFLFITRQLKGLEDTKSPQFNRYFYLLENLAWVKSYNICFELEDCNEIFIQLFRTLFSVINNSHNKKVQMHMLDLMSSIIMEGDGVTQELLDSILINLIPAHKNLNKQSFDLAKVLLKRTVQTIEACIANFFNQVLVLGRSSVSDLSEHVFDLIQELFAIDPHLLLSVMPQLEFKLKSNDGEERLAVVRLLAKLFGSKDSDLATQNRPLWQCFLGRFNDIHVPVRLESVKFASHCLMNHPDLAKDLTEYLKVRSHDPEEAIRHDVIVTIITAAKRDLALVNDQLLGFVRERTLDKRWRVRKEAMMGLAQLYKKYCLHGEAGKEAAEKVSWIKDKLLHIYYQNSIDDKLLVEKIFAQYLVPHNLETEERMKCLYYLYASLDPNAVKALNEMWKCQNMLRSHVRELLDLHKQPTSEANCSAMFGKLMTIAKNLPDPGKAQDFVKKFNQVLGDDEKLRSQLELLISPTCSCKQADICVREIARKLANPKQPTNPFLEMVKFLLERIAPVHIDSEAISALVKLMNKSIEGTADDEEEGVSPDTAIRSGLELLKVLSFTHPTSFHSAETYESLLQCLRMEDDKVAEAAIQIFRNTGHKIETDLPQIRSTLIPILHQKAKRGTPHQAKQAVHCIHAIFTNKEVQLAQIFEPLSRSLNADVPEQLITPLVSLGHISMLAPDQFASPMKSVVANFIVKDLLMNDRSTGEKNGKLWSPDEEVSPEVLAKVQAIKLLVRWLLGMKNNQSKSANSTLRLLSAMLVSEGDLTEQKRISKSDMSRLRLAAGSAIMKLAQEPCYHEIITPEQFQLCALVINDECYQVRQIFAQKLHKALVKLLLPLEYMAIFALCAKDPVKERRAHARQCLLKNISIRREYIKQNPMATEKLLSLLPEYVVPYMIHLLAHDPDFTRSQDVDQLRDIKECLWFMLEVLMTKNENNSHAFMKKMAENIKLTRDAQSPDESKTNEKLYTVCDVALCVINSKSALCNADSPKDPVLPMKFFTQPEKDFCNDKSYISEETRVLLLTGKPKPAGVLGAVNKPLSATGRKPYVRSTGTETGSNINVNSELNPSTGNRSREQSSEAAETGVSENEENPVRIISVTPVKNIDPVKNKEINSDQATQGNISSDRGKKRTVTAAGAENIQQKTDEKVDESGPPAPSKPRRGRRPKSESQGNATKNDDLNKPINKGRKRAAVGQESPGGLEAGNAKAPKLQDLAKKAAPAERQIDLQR
# UniProt Q9Y3C6, sequence (Q9Y3C6 whole entry, looked up): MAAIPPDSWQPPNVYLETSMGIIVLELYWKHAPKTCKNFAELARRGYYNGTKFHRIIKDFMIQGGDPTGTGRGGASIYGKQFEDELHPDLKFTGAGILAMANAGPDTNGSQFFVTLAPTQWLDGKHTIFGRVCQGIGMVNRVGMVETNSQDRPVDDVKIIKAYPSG
# UniProt Q9UG56, sequence (Q9UG56 whole entry, looked up): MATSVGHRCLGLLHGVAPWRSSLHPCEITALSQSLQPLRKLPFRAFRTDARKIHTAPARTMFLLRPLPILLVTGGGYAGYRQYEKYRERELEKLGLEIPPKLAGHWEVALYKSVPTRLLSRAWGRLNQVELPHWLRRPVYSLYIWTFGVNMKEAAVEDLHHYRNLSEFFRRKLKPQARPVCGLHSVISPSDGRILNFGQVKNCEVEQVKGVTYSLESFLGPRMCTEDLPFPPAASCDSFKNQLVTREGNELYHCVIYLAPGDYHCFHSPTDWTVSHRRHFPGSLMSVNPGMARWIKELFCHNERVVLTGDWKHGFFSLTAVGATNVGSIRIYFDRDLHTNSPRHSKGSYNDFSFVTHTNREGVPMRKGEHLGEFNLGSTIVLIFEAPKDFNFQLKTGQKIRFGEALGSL
# UniProt P49585, sequence (P49585 whole entry, looked up): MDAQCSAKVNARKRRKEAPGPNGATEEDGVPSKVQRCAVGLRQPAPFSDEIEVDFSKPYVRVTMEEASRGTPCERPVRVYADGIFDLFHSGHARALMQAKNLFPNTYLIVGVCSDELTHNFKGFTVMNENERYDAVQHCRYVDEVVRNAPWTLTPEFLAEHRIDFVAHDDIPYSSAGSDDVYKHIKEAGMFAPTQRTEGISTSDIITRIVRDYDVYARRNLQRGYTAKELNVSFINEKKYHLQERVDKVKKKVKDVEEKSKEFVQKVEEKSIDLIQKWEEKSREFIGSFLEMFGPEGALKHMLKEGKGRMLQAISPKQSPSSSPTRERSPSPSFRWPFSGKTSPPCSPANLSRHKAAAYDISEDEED
# UniProt P28072, sequence (P28072 whole entry, looked up): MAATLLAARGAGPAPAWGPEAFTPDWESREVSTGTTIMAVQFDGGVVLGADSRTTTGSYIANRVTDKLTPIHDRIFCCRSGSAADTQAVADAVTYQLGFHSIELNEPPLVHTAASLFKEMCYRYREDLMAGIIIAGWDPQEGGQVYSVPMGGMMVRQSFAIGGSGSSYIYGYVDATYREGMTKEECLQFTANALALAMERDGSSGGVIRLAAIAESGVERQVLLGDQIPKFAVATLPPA
# UniProt Q92968, sequence (Q92968 whole entry, looked up): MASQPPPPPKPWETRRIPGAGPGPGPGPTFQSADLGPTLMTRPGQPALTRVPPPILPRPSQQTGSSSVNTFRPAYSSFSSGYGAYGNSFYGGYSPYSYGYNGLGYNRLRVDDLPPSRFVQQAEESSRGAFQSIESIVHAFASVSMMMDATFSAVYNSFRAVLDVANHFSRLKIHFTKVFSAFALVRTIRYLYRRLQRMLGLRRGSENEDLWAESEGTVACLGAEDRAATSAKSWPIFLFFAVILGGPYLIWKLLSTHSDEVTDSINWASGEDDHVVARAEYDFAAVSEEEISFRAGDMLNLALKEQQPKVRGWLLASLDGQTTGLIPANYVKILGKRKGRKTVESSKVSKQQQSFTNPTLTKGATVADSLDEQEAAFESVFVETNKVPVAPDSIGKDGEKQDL
# UniProt P62136, sequence (P62136 whole entry, looked up): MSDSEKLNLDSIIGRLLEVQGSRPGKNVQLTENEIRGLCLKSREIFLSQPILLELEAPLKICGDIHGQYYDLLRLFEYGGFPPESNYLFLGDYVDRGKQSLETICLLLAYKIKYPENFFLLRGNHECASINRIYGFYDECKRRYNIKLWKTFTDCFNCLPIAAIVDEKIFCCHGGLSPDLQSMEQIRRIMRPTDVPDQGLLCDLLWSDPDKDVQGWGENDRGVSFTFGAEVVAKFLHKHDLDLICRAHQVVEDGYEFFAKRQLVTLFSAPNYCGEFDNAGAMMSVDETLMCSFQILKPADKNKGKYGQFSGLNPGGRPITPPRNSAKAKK
# UniProt Q6GMV3, sequence (Q6GMV3 whole entry, looked up): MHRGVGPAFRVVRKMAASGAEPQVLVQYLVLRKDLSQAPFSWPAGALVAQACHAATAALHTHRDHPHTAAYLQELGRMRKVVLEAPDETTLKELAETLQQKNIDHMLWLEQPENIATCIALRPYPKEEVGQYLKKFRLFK
# UniProt Q16537, sequence (Q16537 whole entry, looked up): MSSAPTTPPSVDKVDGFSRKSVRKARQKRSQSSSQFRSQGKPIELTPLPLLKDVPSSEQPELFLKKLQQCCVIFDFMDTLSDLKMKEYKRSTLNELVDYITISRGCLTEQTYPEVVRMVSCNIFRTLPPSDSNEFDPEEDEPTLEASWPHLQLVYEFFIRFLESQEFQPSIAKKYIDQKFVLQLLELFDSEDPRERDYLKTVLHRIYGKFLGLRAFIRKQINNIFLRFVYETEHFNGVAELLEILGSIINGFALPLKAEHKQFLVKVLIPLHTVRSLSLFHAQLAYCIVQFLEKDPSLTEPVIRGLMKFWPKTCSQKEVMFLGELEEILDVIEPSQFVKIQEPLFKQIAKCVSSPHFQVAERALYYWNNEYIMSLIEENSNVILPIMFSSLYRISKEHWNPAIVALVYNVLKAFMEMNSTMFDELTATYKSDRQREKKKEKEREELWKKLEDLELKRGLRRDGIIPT
# UniProt P31323, sequence (P31323 whole entry, looked up): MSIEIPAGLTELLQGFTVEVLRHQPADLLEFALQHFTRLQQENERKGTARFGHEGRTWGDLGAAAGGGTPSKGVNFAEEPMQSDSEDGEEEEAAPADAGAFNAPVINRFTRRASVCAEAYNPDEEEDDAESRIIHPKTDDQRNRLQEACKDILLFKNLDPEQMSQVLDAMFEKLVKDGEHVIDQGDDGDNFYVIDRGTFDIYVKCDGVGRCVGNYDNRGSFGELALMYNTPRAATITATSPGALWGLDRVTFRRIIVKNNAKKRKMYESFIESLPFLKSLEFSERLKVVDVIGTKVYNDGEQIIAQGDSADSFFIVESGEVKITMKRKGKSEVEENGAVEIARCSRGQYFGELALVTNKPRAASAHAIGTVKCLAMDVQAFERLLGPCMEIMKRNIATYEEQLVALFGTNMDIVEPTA
Target,log2 fold change (erlotinib),log2 fold change [1],log2 fold change [2],log2 fold change [3],log2 fold change [4],log2 fold change [5],log2 fold change [6],log2 fold change [7],log2 fold change [8],log2 fold change [9]
PSMD5 (UniProt Q16401),-0.015,0.038,0.063,-0.007,0,0.027,-0.001,-0.012,0.014,-0.004
PPIL1 (UniProt Q9Y3C6),0.019,-0.009,-0.027,-0.012,0.024,0.061,-0.013,-0.025,-0.007,-0.027
PLD3 (UniProt Q8IV08),-0.012,0.029,0.054,0.023,0.04,0.024,-0.061,0.006,0.001,0.048
PXK (UniProt Q7Z7A4),0.062,0.019,-0.006,0.022,0.074,0.018,0.251 (active),0.019,0.014,0.004
POLR2K (UniProt P53803),-0.081,0.021,-0.037,0.127,-0.017,0.097,-0.1,-0.105,0.005,0.022
PRKCD (UniProt Q05655),-0.01,0.004,0.028,0.065,0.016,0.044,-0.006,-0.008,0.009,-0.001
PSMD3 (UniProt O43242),-0.074,-0.05,-0.072,0.002,-0.022,-0.028,0.008,0.033,-0.012,-0.066
POLR2I (UniProt P36954),-0.058,-0.107,0.108,0.068,-0.073,-0.117,0.079,-0.043,-0.092,0
PISD (UniProt Q9UG56),-0.021,-0.055,0.026,0.089,0.034,0.023,0.02,0.058,0.009,-0.004
POTEI (UniProt P0CG38),0.023,0.007,-0.009,0.011,-0.037,-0.052,0.045,0.038,-0.003,0.046
PCTP (UniProt Q9UKL6),0.035,-0.04,0.065,0.046,0.057,0.076,0.012,0.002,0.049,-0.035
PSMB6 (UniProt P28072),-0.067,-0.079,-0.024,-0.001,-0.068,-0.006,-0.046,-0.012,0.011,0.042
PDS5A (UniProt Q29RF7),0.225,0.132,0.04,-0.227,0.05,-0.176,0.14,0.108,-0.25,-0.267
PTTG1 (UniProt O95997),-0.024,0.094,-0.024,0.029,-0.043,-0.005,-0.205,-0.045,-0.024,-0.093
PEX13 (UniProt Q92968),0.026,0.03,0.026,0.009,0.048,0.073,-0.01,0.005,0.038,0.036
PRKAR2B (UniProt P31323),-0.017,0.066,-0.082,0.16,-0.004,0.012,-0.058,-0.083,-0.449 (active),-0.636 (active)
POLA1 (UniProt P09884),0.03,0.038,0.042,-0.023,-0.032,0,-0.013,0.021,0.006,-0.022
PUF60 (UniProt Q9UHX1),-0.011,0.172,-0.005,0.014,-0.071,-0.026,0.013,0.02,-0.072,-0.141
PRKCQ (UniProt Q04759),0.036,0.047,0.024,0.03,0.093,0.012,0.012,-0.008,-0.007,-0.061
PCK2 (UniProt Q16822),0.025,-0.224 (active),0.108,-0.009,0.038,-0.016,-0.023,0.072,-0.018,-0.001
PRKAA1 isoform 2 (UniProt Q13131),0,0.026,0.084,0.045,0.018,0.013,0.012,-0.051,-0.034,0.012
PTRHD1 (UniProt Q6GMV3),-0.002,0.005,0.37 (active),0.046,0.134,0.045,0.121,-0.032,-0.017,-0.012
PRKD2 isoform 3 (UniProt Q9BZL6),0.04,0.214,0.022,0.055,0.003,0.004,-0.126,-0.347,-0.04,-0.075
PIP4K2C (UniProt Q8TBX8),0.482,-0.063,0.023,-0.129,0.059,0.575,0.139,0.21,0.493,-0.025
PCYT1A (UniProt P49585),-0.014,0.125,-0.03,-0.001,0.019,0.054,-0.09,-0.033,-0.043,-0.009
PPP2R5E (UniProt Q16537),0.017,0.096,0.005,-0.061,-0.007,0,0.075,0.054,-0.013,0.056
PHAX (UniProt Q9H814),-0.004,0.042,0.045,0.009,0.023,0.054,-0.047,-0.101,-0.013,0.059
PPP1CA (UniProt P62136),0.026,-0.002,-0.015,-0.006,0.036,-0.005,0.001,-0.03,-0.004,0.009
PRPF4B (UniProt Q13523),0.002,0.044,-0.213,0.074,-0.046,-0.064,-0.14,-0.12,-0.103,-0.113
PRKACA (UniProt P17612),0.013,0.033,-0.054,-0.016,-0.034,0.042,0.087,-0.025,-0.142,0.047
